Data published in PubChem BioAssay AID602123 (The Scripps Research Institute Molecular Screening Center, 2011).
Screen size: about 360,000 compounds; about 1,500 (0.42%) were called active. The sample holds actives, similar compounds and a random draw of the others, so the mix is not that of the screen. A number with no mark means an inactive call. Cut-off read from the data, not from the text of the source: active = inhibition above about 13% (passing the limit was not always enough); inactive = the rest.

These compounds were tested against Lon protease (Escherichia coli (strain K12)) (UniProt P0A9M0) (assay: inhibitors of E. coli Lon protease, primary screen, biochemical, fluorescence polarization (AID 602123;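 note: 0% = enzyme with probe and DMSO and 100% = no enzyme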)). Conditions: purified E. coli Lon protease, at 7.94 µM, active compounds read high.
Chain of Lon protease (Escherichia coli (strain K12)) (P0A9M0 whole entry, looked up): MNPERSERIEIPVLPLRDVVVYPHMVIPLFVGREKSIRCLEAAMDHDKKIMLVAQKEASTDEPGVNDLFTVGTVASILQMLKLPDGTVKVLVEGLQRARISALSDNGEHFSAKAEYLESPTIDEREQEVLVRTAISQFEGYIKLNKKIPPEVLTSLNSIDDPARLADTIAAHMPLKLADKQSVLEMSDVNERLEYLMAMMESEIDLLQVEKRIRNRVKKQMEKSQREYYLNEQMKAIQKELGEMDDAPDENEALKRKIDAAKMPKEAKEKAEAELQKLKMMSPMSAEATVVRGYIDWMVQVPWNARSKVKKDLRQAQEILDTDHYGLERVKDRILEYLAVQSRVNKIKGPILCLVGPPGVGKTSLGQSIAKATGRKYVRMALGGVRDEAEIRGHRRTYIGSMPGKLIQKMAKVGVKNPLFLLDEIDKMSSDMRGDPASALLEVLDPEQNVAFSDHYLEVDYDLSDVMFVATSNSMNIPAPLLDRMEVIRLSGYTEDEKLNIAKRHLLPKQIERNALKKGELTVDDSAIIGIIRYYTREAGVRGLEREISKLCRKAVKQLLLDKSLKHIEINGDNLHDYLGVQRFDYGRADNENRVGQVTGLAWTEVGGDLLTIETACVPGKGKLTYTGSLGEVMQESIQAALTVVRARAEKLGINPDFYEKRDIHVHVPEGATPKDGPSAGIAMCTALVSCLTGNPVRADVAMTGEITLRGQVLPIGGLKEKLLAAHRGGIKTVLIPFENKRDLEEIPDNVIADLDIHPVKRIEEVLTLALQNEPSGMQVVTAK

| Compound | inhibition |
| --- | --- |
| Cc1ccc(S(=O)(=O)CCC(=O)OCc2ccccc2)cc1 | 15.9% (active) |
| N#CC1=C(N)Oc2cc(O)ccc2C1C1CCCCC1 (centres undefined) | -1.88% |
| COC(=O)c1sccc1-n1cccc1C(=O)C(=O)N1CCCCC1 | -3.71% |
| O=c1c2ccccc2nc2n1C(CSCc1cccc(C(F)(F)F)c1)CS2 (centres undefined) | -0.91% |
| Cc1ccc2c(c1)nnc1nnc(SCC(=O)O)n12 | 62% (active) |
| CCN1C(=O)[C@H]2[C@@H](c3ccc(-c4ccc(F)cc4)cc3)N[C@@](Cc3ccccc3)(C(=O)OC)[C@H]2C1=O | -0.32% |
| Cc1ccc(CNC(=O)CCN2C(=O)[C@@H]3Cc4ccccc4CN3C2=O)cc1 | 1.97% |
| O=C(Nc1ccc(Br)cc1F)C1CC(=O)N(C2CCCCC2)C1 (centres undefined) | -9.6% |
| Cc1ccc2nc(N3C(=O)C(O)=C(C(=O)c4ccco4)C3c3cccc(O)c3)sc2c1 (centres undefined) | -1.95% |
| O=C1NC[C@@H](CCCCN2CCN(CCc3ccc(O)cc3)C(=O)C2=O)N(CC2CCCCC2)C1=O | -2.96% |
| CCN1CC=C2C(C#N)=C(N)C(C#N)(C#N)[C@H](c3ccoc3)[C@H]2C1 | 120% (active) |
| Oc1ccc(N2CCN(C(=S)NCc3ccccc3)CC2)cc1 | 4.95% |
| CCN(CCCCOC(=O)c1ccc(OC)c(OC)c1)C(C)Cc1ccc(OC)cc1 (centres undefined) | -2.66% |
| CCn1cc(/C=C(\NC(=O)c2ccc(C)cc2)C(=O)NCCN2CCOCC2)c2ccccc21 | -56.3% |
| CCc1cc2c(=O)c(-c3nc4ccccc4n3C)c(CCCC(=O)O)oc2cc1OC(=O)C(C)(C)C | -5.21% |
| CCS(=O)(=O)N1CCCC(C(=O)NCCCN(C)Cc2ccccc2)C1 (centres undefined) | 0.57% |
| CC(=O)CC[C@@H](C)O[C@@H]1OC(C)[C@H](O)CC1O (some centres undefined) | 1.06% |
| COc1ccc(C2CC(c3cccs3)Nc3nnnn32)cc1 (centres undefined) | -1.58% |
| Cc1ccc(OCC(=O)Nc2cccc3c2CCCC3)cc1C | -1.11% |
| COc1ccc(NC(=S)NCc2cccs2)c(OC)c1 | -8.04% |
| COc1ccc2oc(C(=O)NCC(Cc3ccccc3)N(C)C)c(C)c2c1 (centres undefined) | 1.71% |
| Cc1cc(C(=O)OCC(=O)Nc2ccccc2Cl)c(C)o1 | -2.91% |
| Cc1cccc(-c2nnc(SCC(=O)O)n2Cc2ccccc2)c1 | -7.43% |
| Cc1cc(Br)cn2c(Cc3ccsc3)c(-c3ccc(C#N)cc3)nc12 | 50.3% (active) |
